We go through 6 compounds from PubChem BioAssay (NCATS).

Structures are written as SMILES. Results filed as inconclusive are left out. Activity calls are given as the source filed them. Calls come from the whole dose curve.

The nature of assay [1]: qHTS drug screen for cell cycle checkpoint inhibitors in PARPi-resistant BRCA-mutant ovarian cancer cell lines. (AID 1963452). Conditions: PEO1/OlaR viability, CellTiter-Glo luminescence, 96 h, stronger effect = lower value. The procedure, abridged: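 PEO1, PEO4 and PEO1/OlaR ovarian cancer cells, 600 per well, exposed 96 h at 37C to a dilution series. Viability read by CellTiter-Glo luminescence, normalized to DMSO and empty wells; activity summarized as Z-AUC.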

Assay [2] can be described thus: qHTS for identification of novel therapeutic agents for treatment of microphthalmiaassociated transcription factor (MiT) renal cell carcinoma (RCC) (AID 1963991). Note: potency is the fitted concentration of half-maximal effect. Conditions: CellTiter-Glo, 48 h; for z-score: stronger effect = lower value. An outline of the steps: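 Curves over 11 concentrations were fitted to CellTiter-Glo luminescence, scaled between empty wells (0%) and DMSO (100%) viability. Cells were UOK109, UOK124 and UOK145 TFE3-fusion RCC lines at 500/well, exposed 48 hours at 37 C.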

[3] abbreviates: measured here: PEO1 parental Z-AUC.
Setting [4] is: TFE3-RCC UOK109 viability, measured here: UOK109 Z-AUC.
Setting [5] is: TFE3-RCC viability, measured here: UOK124 Z-AUC.
Where [6] appears, read: TFE3-RCC viability, measured here: UOK145 Z-AUC.

As to `c1ccc2c(-c3cnn4cc(-c5ccc(N6CCNCC6)cc5)cnc34)ccnc2c1`, the Z-AUC is -0.163 (inactive) in assay [1], -0.568 in assay [1] (setting [3]) and -0.419 in assay [1] (measured here: PEO4 Z-AUC). In addition, the Potency in assay [2] (TFE3-RCC UOK109 viability, active = Z-AUC below -0.8 in all three lines) is 18.7 µM (active). Moreover, the values for the z-score in assay [2] (setting [4]), in assay [2] (setting [5]) and in assay [2] (setting [6]) were -0.898, -1.42 and -1.11, respectively.
Regarding `O=C(O)c1cc(O)c2c(c1)C(=O)c1cccc(O)c1C2=O`, the Z-AUC is -0.369 (inactive) in assay [1], -0.852 in assay [1] (setting [3]) and -0.959 in assay [1] (measured here: PEO4 Z-AUC). In addition, the z-score was 1.17 in assay [2] (setting [4]), -0.187 in assay [2] (setting [5]) and 1.5 in assay [2] (setting [6]).
For the compound `NC[C@@H]1O[C@@H](O[C@H]2[C@@H](O)[C@H](O[C@@H]3[C@@H](O)[C@@H](N)C[C@H](N)[C@H]3O[C@H]3O[C@H](CN)[C@@H](O)[C@@H](O)[C@H]3N)O[C@H]2CO)[C@H](N)[C@@H](O)[C@@H]1O`, the z-score in assay [2] (setting [4]) was 1.35; in assay [2] (setting [5]), 0.643; in assay [2] (setting [6]), 1.63.
Consider `CO[C@H]1C[C@@H]2CC[C@@H](C)[C@@](O)(O2)C(=O)C(=O)N2CCCC[C@@H]2C(=O)O[C@H]([C@@H](C)C[C@@H]2CC[C@H](O)[C@H](OC)C2)CC(=O)[C@H](C)C=C(C)[C@@H](O)[C@@H](OC)C(=O)[C@H](C)C[C@H](C)C=CC=CC=C1C`, for which the values for the Z-AUC in assay [1], in assay [1] (setting [3]) and in assay [1] (measured here: PEO4 Z-AUC) were -0.986 (inactive), -0.581 and -0.84, respectively. For the same compound, the results for the z-score in assay [2] (setting [4]), in assay [2] (setting [5]) and in assay [2] (setting [6]) were -0.128, 1.08 and -0.61, respectively.
Regarding `CNC(=O)c1ccc2cc(C3(O)CCn4cncc43)ccc2c1` (stereo unspecified), the Z-AUC in assay [1] was -0.914 (inactive); in assay [1] (setting [3]), -0.347; in assay [1] (measured here: PEO4 Z-AUC) it was -0.305. Besides, the z-score in assay [2] (setting [4]) turned out to be 0.41; in assay [2] (setting [5]), 0.546; in assay [2] (setting [6]), 0.539.
As for `CO[C@H]1C[C@@H]2CC[C@@H](C)[C@@](O)(O2)C(=O)C(=O)N2CCCC[C@@H]2C(=O)O[C@H]([C@H](C)C[C@@H]2CC[C@H](OP(C)(C)=O)[C@H](OC)C2)CC(=O)[C@H](C)C=C(C)[C@@H](O)[C@@H](OC)C(=O)[C@H](C)C[C@H](C)C=CC=CC=C1C`, the results for the z-score in assay [2] (setting [4]), in assay [2] (setting [5]) and in assay [2] (setting [6]) were 0.0461, 0.621 and -0.765, respectively.
